SMILES strings stand for the structures. Records with an inconclusive call do not appear. The source made the active and inactive calls.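 How the source made its calls, unless noted: active means inhibition above 54%, about 3 SD of non-fluorescent compounds; inactive means the rest.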

A short description of assay [1]: rapamycin-like changes in RPL19A-GFP expression – cell-based, S. cerevisiae, multiplex flow cytometry, primary screen (AID 1862; in the data active means percent of DMSO control GFP below about 86%;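 further: lower values mimic rapamycin by blocking the RPL19A rise seen in DMSO cells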). The following applies: S. cerevisiae RPL19A-GFP strain, flow cytometry fluorescence, 3 h; at 10 µM; stronger effect = lower value. (In general: Flow cytometry measures light scatter and fluorescence of single cells or particles in a stream.)
Assay [2] in a line: TOR pathway GLN3 branch reporter MEP2-GFP changes – S. cerevisiae, multiplex flow cytometry, primary screen (AID 1867;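 active means GFP response, as percent of the DMSO control, above the screen-wide mean plus 3 SD, about 139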;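 further: median GFP channel fluorescence of barcode-gated MEP2-GFP cells measured by flow cytometry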). Particulars: S. cerevisiae MEP2-GFP strain, 3 h, at 10 µM, stronger effect = higher value, 100% means same as DMSO wells.
Assay [3] in a line: TOR pathway RTG branch CIT2 reporter changes – S. cerevisiae, GFP fusion, multiplex flow cytometry, primary screen (AID 1870;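 active means percent response above a set limit, the screen-wide mean plus 3 SD, cut at about 130% in these data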;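 further: barcoded CIT2-GFP strain pooled with four other GFP strains with rapamycin as positive control; median GFP fluorescence per well over plate mean of DMSO wells so 100% = DMSO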). The following applies: S. cerevisiae CIT2-GFP expression, 3 h, at 10 µM, stronger effect = higher value.
A short description of assay [4]: TOR pathway LAP4-GFP level changes – S. cerevisiae, multiplex flow cytometry, primary screen (AID 1873;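 active means GFP signal, as percent of the solvent control, above the screen mean plus 3 SD, about 149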). Particulars: S. cerevisiae LAP4-GFP expression, 3 h, at 10 µM, stronger effect = higher value.
Assay [5] is described as follows: yeast AGP1-GFP level changes, GLN3 branch – cell-based, multiplex flow cytometry, S. cerevisiae, primary screen (AID 1887;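 active means GFP signal above the screen-wide mean plus 3 SD, that is over about 124.5% of the solvent control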;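 further: AGP1-GFP fusion strain of S. cerevisiae within a five-strain barcoded multiplex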). Particulars: 3 h, at 10 µM, stronger effect = higher value.
Assay [6] can be described thus: reduced mouse 2C T cell binding to pMHC/ICAM-1 vesicles – MLPCN validation set, flow cytometry, LFA-1/ICAM-1 modulator project, pilot screen (AID 2523;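 active means response below a set limit, under 55% cells CD8-positive and vesicle-bound, and CD8 cells' 90th-percentile brightness under 279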;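 on vesicle binding response: mean PE anti-B7-1 fluorescence of CD8+ cells relative to row control; 100% = QL9-loaded vesicles with DMSO vehicle in the same plate row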). Particulars: 2C mouse CD8+ T cells, at 7 µM, stronger effect = lower value; double positive events: measured here: CD8+/vesicle+ event percentage.
The target of assay [7] is Integrin beta-1 (Homo sapiens) + Integrin alpha-4 (Homo sapiens) (UniProt P13612+P05556). As to the kind of experiment: alpha4beta1 integrin LIBS antibody binding reduction – U937 cells, HUTS-21 mAb, flow cytometry, validation set, VLA-4 allosteric modulator project, pilot screen (AID 2674;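 active means inhibition above 50%, about 3 SD of the validation set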;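 further: antibody binding induced by the VLA-4 ligand LDV present at three times its Kd; 0% = LDV ligand with antibody and no compound and 100% = antibody without LDV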). The following applies: HUTS-21 LIBS mAb binding, at 6.7 µM, stronger effect = higher value, binding induced by LDV ligand.

Assay [8] in a line: calorie-restriction mimetic ROS inhibitors, yeast – validation compound set, pilot screen (AID 2706;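 active means superoxide response below 65% of plate, a cut near 3 SD across the whole screen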;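 further: yeast exposed to compound for one week at 30 degrees C before staining; 100% = mean of all compound wells on the same plate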). The following applies: S. cerevisiae aging, superoxide DHE fluorescence; at 10 µM; stronger effect = lower value.
For assay [9], the target named is Beta-adrenergic receptor kinase 1 (Homo sapiens) (UniProt P25098). As to the kind of experiment: GRK2 binders displacing RNA aptamer, biochemical, validation, human GRK2, bead flow cytometry (AID 488806;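 active means aptamer binding inhibition above 30%, about 3 SD of noise from non-fluorescent compounds; inactive means inhibition at or below 30%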). Particulars: bead-bound GRK2, FAM-aptamer displacement, at 10 µM, stronger effect = higher value.
The target in assay [10] is Beta-2 adrenergic receptor (Homo sapiens) (UniProt P07550). Description: agonist-induced loss of surface beta2AR – cell-based, FAP fluorogen, flow cytometry, validation set, pilot screen (AID 504459;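 active means percent response above 42, roughly 3 SD of non-fluorescent test compounds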;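 further: agonist-driven loss of surface beta2AR via internalization measured by FAP dye flow cytometry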). Particulars: Am2.2-beta2AR cells, at 10 µM, stronger effect = higher value.
The target in assay [11] is AP-2 complex subunit beta (Homo sapiens) (UniProt P63010). As to the kind of experiment: beta-arrestin/AP2 interaction blockers – biochemical, validation set, GST-AP2 beads, flow cytometry, pilot screen (AID 504541).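 Further: AP2 carries R879A mutation and is captured from E. coli lysate; bead-bound FITC arrestin peptide fluorescence measuring arrestin peptide binding to AP2; 0% = DMSO wells and 100% = excess unlabeled arrestin peptide control.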 Particulars: FITC arrestin peptide, at 10 µM, stronger effect = higher value, AP2 beta2 appendage fragment, R879A mutant.
Assay [12] in a line: cytosolic pH regulators acting via V-ATPase – S. cerevisiae, pHLuorin, HTS validation (AID 504600; in the data active means response above about 15%;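 further: plate controls were DMSO for no effect and reference compound for full effect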). Particulars: V-ATPase proton transport, at 10 µM, stronger effect = higher value.
Assay [13] relates to anti-desmoglein-3 scFv antibody binding to human DSG3. As to the kind of experiment: blockers of pathogenic pemphigus antibody–desmoglein-3 binding – biochemical, validation compound set, bead-based, flow cytometry, pilot screen (AID 588368;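 active means binding below the plate cutoff, the plate median minus 3 SD, with a reading above zero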;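 further: signal is the median channel fluorescence of bead-bound GFP antibody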). Particulars: Protein G beads, DSG3-Fc, scFv-GFP binding, at 10 µM, stronger effect = lower value.
Assay [14] can be described thus: Nile Red efflux blockade in pump-expressing yeast – validation compound set, multiplex, phenotypic, pilot screen (AID 588506;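 active means efflux inhibition above 0.42, the validation set average plus 4 SD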;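 further: Nile Red retained in cells so higher fluorescence means more efflux inhibition; 0 = negative control wells and 1 = enniatin B 25 µM full block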). Particulars: S. cerevisiae pump-expressing triplex, Nile Red efflux flow cytometry; at 10 µM; stronger effect = higher value; the pumps come from Candida albicans.
For assay [15], the target named is ATP-binding cassette sub-family B member 6 (Homo sapiens) (UniProt Q9NP58). Description: blockers of ABCB6-driven porphyrin uptake – K562-ABCB6 cells, flow cytometry, validation set, pilot screen (AID 588550;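 active means inhibition above the screen-wide mean plus 3 SD, about 51%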;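 further: 0% = DMSO wells and 100% = benzethonium chloride 70 µM positive control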). Particulars: K562-ABCB6 porphyrin accumulation, 1 h, at 10 µM, stronger effect = higher value.
The nature of assay [16]: AML differentiation inducers, ER-HoxA9 marrow cells – cell-based, GFP/MAC1 double positive, flow cytometry, validation set, primary screen (AID 588685;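 active means differentiation response of at least 50%, scaled between solvent and reference control, from cells with both markers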;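 further: compound exposure lasts four days before antibody staining and flow analysis; 0% = DMSO wells and 100% = 5 µM fulvestrant positive control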). Particulars: stronger effect = higher value, normalized: vehicle 0, fulvestrant 100.

ATP-binding cassette sub-family B member 6 (Homo sapiens), sequence (Q9NP58 whole entry, looked up): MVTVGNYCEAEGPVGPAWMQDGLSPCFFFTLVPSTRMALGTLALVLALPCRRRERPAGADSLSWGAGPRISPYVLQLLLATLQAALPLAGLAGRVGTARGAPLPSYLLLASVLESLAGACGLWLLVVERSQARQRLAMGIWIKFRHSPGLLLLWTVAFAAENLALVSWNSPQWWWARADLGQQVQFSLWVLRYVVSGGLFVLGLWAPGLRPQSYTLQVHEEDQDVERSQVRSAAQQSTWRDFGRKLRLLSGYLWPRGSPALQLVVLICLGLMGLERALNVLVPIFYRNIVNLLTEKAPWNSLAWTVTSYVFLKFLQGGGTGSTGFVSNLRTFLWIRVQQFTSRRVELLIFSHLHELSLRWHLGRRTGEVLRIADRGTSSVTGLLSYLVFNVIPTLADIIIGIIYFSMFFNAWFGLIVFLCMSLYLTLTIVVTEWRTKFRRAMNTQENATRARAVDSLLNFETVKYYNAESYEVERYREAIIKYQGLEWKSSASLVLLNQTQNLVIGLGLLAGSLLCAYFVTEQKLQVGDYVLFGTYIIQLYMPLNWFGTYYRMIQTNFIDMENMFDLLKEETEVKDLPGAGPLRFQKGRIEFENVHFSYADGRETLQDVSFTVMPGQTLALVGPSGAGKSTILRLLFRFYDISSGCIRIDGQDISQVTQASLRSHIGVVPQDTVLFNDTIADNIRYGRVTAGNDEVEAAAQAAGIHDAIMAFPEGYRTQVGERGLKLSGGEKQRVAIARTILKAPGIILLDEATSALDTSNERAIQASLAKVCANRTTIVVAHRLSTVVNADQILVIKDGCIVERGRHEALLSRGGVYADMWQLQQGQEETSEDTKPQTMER
Integrin beta-1 (Homo sapiens) + Integrin alpha-4 (Homo sapiens), sequence (P05556 whole entry, looked up): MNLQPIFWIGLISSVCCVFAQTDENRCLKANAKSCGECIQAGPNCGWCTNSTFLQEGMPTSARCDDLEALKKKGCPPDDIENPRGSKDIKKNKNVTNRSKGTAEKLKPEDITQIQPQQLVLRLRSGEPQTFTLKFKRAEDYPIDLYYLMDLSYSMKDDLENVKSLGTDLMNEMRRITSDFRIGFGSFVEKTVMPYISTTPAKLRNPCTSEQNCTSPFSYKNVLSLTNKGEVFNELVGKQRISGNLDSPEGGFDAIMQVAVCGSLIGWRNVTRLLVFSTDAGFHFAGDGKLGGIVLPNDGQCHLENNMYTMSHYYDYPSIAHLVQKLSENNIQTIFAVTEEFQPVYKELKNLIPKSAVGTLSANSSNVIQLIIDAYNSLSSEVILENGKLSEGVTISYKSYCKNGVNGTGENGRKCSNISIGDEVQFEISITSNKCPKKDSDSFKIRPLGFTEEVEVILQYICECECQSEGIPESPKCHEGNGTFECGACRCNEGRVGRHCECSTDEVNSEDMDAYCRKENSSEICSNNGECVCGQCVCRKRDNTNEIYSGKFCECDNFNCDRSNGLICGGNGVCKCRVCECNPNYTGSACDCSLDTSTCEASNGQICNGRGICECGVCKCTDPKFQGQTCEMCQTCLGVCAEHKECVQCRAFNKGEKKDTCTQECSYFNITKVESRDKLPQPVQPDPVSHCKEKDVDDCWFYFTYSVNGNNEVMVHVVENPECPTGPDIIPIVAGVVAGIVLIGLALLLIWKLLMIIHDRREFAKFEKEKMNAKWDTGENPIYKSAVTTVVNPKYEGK
Integrin beta-1 (Homo sapiens) + Integrin alpha-4 (Homo sapiens), sequence (P13612 whole entry, looked up): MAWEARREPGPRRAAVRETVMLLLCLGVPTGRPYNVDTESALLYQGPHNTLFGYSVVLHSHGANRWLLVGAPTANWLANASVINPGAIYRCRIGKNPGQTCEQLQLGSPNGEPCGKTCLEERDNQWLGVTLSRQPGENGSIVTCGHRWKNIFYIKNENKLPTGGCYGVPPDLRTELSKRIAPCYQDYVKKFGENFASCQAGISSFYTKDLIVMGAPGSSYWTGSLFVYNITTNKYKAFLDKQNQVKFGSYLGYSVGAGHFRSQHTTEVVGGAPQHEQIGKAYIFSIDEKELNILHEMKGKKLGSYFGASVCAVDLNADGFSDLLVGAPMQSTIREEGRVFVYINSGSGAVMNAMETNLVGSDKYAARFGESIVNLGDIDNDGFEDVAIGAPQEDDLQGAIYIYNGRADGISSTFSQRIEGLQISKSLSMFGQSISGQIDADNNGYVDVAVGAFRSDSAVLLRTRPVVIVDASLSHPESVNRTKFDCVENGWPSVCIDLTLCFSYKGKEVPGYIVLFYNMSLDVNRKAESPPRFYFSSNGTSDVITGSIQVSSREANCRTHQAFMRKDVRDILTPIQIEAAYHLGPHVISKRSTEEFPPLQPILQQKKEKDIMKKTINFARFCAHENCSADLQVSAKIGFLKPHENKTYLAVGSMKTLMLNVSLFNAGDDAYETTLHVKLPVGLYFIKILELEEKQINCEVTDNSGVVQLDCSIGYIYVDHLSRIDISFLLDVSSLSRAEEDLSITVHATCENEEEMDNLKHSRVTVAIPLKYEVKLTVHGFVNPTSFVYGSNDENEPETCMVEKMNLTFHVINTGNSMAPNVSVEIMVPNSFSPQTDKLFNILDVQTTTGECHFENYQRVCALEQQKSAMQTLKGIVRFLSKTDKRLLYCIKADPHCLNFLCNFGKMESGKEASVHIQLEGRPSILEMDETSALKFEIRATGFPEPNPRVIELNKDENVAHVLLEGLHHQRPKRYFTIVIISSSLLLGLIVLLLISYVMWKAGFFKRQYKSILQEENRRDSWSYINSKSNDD
Beta-2 adrenergic receptor (Homo sapiens), sequence (P07550 whole entry, looked up): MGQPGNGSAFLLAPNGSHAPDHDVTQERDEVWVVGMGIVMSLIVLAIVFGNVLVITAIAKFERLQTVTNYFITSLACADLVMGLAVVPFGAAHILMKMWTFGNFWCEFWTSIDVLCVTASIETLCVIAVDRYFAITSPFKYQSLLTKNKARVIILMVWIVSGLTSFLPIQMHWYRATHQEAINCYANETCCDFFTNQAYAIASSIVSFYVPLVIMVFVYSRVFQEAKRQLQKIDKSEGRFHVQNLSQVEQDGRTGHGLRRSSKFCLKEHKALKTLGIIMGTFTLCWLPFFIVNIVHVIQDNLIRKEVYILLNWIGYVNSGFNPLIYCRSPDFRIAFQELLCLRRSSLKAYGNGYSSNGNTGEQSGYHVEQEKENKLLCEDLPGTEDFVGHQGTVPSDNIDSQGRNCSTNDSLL
AP-2 complex subunit beta (Homo sapiens), sequence (P63010 whole entry, looked up, the tested form may be a part, one chain of several): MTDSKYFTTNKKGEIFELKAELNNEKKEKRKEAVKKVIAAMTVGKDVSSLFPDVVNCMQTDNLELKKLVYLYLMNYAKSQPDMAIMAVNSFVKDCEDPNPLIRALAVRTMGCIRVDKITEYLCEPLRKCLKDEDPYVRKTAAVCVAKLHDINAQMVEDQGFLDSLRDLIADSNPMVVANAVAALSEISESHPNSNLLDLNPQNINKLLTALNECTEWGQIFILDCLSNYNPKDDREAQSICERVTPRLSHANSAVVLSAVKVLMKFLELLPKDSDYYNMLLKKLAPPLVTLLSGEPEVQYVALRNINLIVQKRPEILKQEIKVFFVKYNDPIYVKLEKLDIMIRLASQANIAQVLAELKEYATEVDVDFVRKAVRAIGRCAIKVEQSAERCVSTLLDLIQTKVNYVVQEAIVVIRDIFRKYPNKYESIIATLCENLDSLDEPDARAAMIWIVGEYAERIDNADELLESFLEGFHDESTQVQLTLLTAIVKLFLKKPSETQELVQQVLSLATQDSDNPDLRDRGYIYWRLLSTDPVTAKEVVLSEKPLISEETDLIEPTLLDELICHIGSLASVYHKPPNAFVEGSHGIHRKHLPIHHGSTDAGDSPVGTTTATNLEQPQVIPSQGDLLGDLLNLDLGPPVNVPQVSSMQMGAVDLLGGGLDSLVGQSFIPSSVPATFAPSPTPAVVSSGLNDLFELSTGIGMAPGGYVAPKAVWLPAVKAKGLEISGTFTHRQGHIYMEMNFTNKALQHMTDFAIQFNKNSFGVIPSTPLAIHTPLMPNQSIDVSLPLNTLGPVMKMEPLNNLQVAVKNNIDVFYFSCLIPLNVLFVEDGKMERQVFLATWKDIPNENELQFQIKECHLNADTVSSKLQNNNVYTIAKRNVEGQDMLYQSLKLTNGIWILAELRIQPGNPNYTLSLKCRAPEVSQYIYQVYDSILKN
Beta-adrenergic receptor kinase 1 (Homo sapiens), sequence (P25098 whole entry, looked up): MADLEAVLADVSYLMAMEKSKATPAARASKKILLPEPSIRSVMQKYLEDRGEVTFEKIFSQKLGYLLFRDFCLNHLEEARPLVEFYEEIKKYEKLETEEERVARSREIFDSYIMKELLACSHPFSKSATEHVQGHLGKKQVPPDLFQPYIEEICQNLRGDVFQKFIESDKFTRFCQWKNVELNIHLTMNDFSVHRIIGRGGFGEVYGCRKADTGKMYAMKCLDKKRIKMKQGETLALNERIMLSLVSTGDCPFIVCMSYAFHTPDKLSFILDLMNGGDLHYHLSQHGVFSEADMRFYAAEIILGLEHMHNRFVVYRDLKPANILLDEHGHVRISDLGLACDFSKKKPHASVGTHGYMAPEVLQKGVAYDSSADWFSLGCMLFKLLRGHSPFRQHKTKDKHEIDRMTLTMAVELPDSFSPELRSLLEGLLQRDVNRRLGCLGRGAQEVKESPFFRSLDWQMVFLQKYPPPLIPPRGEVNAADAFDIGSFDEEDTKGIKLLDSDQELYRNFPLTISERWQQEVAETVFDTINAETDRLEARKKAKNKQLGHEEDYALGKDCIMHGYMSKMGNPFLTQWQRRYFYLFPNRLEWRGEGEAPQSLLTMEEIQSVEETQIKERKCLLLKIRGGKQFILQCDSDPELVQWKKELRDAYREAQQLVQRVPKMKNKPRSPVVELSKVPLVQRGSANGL

As usually defined, the inhibition is the drop in the measured response relative to a control, in per cent. Consider `COc1cc2c(cc1OC)CN(Cc1ccc(C)s1)CC2`, for which, in [1], the percent of DMSO control GFP was 102% (inactive). In addition, the GFP response vs DMSO was 106% (inactive) in [2] and 88.1% (inactive) in [4]. In assay [3], the percent response of DMSO control was 105% (inactive). For the same compound, in assay [5], the GFP response, % of DMSO is 98% (inactive). For the same compound, in assay [6], the double positive events is 64.1%. Moreover, the vesicle binding response in [6] is 349% (inactive). Also, the figures for the inhibition in [7], in assay [11] and in assay [15] were -13.9% (inactive), 14.8% (inactive) and 4% (inactive), respectively. Besides, in assay [8], the superoxide response (% of plate) is 103% (inactive). Further, the aptamer binding inhibition in assay [9] was 4% (inactive). For the same compound, the response in assay [10] was -7.1% (inactive); in [12], -3% (inactive). Besides, in assay [13], the binding (% of control) is 101% (inactive). The efflux inhibition (fraction of control) in assay [14] was 0.05 (inactive). Further, the differentiation response in assay [16] is 2.2% (inactive).

In the case of `COC(=O)C1=C(C)N(C)C(=S)NC1c1ccc(Cl)cc1` (stereo not given), the percent of DMSO control GFP in assay [1] is 99.8% (inactive). In addition, the GFP response vs DMSO in [2] is 95.6% (inactive); in assay [4] it was 98% (inactive). Moreover, the percent response of DMSO control in assay [3] is 98.6% (inactive). For the same compound, the GFP response, % of DMSO in assay [5] is 88.8% (inactive). The compound further yielded a double positive events in assay [6] of 63%. Further, the vesicle binding response in assay [6] was 138% (inactive). The inhibition in [7] is -2.43% (inactive); in [11], 0.15% (inactive); in [15] it was 7% (inactive). For the same compound, the superoxide response (% of plate) in assay [8] was 99.9% (inactive). For the same compound, in assay [9], the aptamer binding inhibition was 3% (inactive). For the same compound, the response in [10] was -27.7% (inactive); in assay [12], 0.83% (inactive). Moreover, the binding (% of control) in assay [13] is 97.9% (inactive). For the same compound, in assay [14], the efflux inhibition (fraction of control) was -0.04 (inactive). The differentiation response in assay [16] was -10.4% (inactive).

Regarding `N=c1c[n+](N2CCOCC2)[n-]o1`, the percent of DMSO control GFP in assay [1] is 102% (inactive). Besides, the GFP response vs DMSO in [2] is 106% (inactive); in assay [4] it was 89.4% (inactive). For the same compound, the percent response of DMSO control in assay [3] was 112% (inactive). Further, in [5], the GFP response, % of DMSO is 96.2% (inactive). The compound further registered a double positive events in assay [6] of 65%. Besides, the vesicle binding response in assay [6] was 236% (inactive). For the same compound, the inhibition in assay [7] was 13% (inactive); in assay [11], 3.46% (inactive); in assay [15], 9% (inactive). In assay [8], the superoxide response (% of plate) was 92.1% (inactive). Besides, in assay [9], the aptamer binding inhibition is 3% (inactive). Also, the response is -6.36% (inactive) in [10] and -0.08% (inactive) in [12]. In [13], the binding (% of control) is 95.1% (inactive). Besides, in assay [14], the efflux inhibition (fraction of control) was -0.07 (inactive). Also, the differentiation response in [16] is 7.09% (inactive).

As to `CC(C)N(C(=O)Cc1ccccc1[N+](=O)[O-])C(C)C`, in assay [1], the percent of DMSO control GFP is 104% (inactive). Also, the figures for the GFP response vs DMSO in assay [2] and in [4] were 96.3% (inactive) and 92.2% (inactive), respectively. Further, the percent response of DMSO control in assay [3] is 102% (inactive). For the same compound, the GFP response, % of DMSO in assay [5] was 104% (inactive). For the same compound, the double positive events in [6] came out at 60.4%. Also, the vesicle binding response in assay [6] is 240% (inactive). Moreover, the inhibition was 3.67% (inactive) in assay [7], -8.88% (inactive) in assay [11] and 5% (inactive) in [15]. The superoxide response (% of plate) in [8] is 104% (inactive). Also, the aptamer binding inhibition in assay [9] was 2% (inactive). Further, the response was -2.55% (inactive) in [10] and 1.74% (inactive) in assay [12]. Besides, the binding (% of control) in [13] is 103% (inactive). Besides, in assay [14], the efflux inhibition (fraction of control) was -0.13 (inactive). Besides, the differentiation response in assay [16] is -26.4% (inactive).

As for `COc1cccc(-n2c(C)c3c(OC)cccc(=O)c3c2C)c1`, the percent of DMSO control GFP in assay [1] was 89.8% (inactive). Further, the GFP response vs DMSO was 140% (active) in assay [2] and 85.8% (inactive) in assay [4]. Besides, in assay [3], the percent response of DMSO control is 106% (inactive). Also, in [5], the GFP response, % of DMSO was 92.4% (inactive). Further, the double positive events in assay [6] was 49.9%. Besides, the vesicle binding response in assay [6] was 53.8% (active). Besides, the inhibition in assay [7] was -33.3% (inactive); in assay [11], 41% (inactive); in [15], 0% (inactive). For the same compound, the superoxide response (% of plate) in assay [8] was 109% (inactive). In assay [9], the aptamer binding inhibition was 5% (inactive). The response was -3.28% (inactive) in [10] and -5.84% (inactive) in assay [12]. Further, the binding (% of control) in assay [13] was 103% (inactive). In assay [14], the efflux inhibition (fraction of control) is 0.12 (inactive). For the same compound, the differentiation response in assay [16] is -4.91% (inactive).

For the origin of these results see PubChem BioAssay.
